# Results filed as inconclusive are left out. Entries that show only a call come without a potency. The source made the active and inactive calls. Unless noted, calls come from the whole dose curve; as a rule, active = well fitted curve in the direction sought with a large enough effect in the repeat runs; inconclusive = weak or mixed curves; inactive = no such curve, though single readings can be large; an effect the other way counts as inactive or inconclusive.
# What was measured:
# [1] = qHTS assay to identify aromatase inhibitors - cell viability counter screen (AID 743084);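 note: cells stimulated with testosterone during compound exposure; nearly all actives have a fitted effect of over 55% in size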
# [2] = biological target: Aryl hydrocarbon receptor (Homo sapiens) (UniProt P35869); assay: qHTS assay to identify small molecule that activate the aryl hydrocarbon receptor (AhR) signaling pathway (AID 743085); note: nearly all actives have a fitted effect of over 15% in size; note: potency is the fitted concentration of half-maximal effect;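 for activation: HG2L7.5c1 human HepG2 liver cells with stably integrated DRE-driven firefly reporter; series mostly up to about 70 µM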
# Procedure, shortened: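 Luminescence read-out: ONE-Glo reagent, 30 min at room temperature, in HG2L7.5c1 HepG2 reporter cells treated 24 h at 37C. Viability was measured beforehand by CellTiter-Fluor fluorescence after 30 min at 37C.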
# [3] = qHTS assay to identify small molecule that activate the aryl hydrocarbon receptor (AhR) signaling pathway - cell viability counter screen (AID 743086);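 note: HepG2 liver cells carrying the AhR DRE luciferase reporter; series mostly up to about 70 µM; nearly all actives have a fitted effect of over 45% in size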
# Procedure, shortened: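 HepG2-AhR-luc (HG2L7.5c1) cells, 4000/well, treated 24 h at 37 C with compound; viability measured as CellTiter-Fluor fluorescence after 30 min in the same wells as the luciferase read.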
# [4] = biological target: Peroxisome proliferator-activated receptor gamma (Homo sapiens) (UniProt P37231); assay: qHTS assay to identify small molecule agonists of the peroxisome proliferator-activated receptor gamma (PPARg) signaling pathway (AID 743094; active = well fitted activation curve with a large enough effect in the signal ratio in the repeat runs, not every such curve was filed as active; the % refers to the signal ratio)
# Procedure, shortened: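 GeneBLAzer PPARg UAS-bla HEK293H cells were plated, rested 5 h, then exposed to compounds for 17 h at 37C. Beta-lactamase activity was read by LiveBLAzer B/G FRET substrate fluorescence after 1 h at room temperature.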
# [5] = qHTS assay to identify small molecule antagonists of the peroxisome proliferator-activated receptor gamma (PPARg) signaling pathway - cell viability counter screen (AID 743194); note: nearly all actives have a fitted effect of over 55% in size
# Procedure, shortened: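 Cytotoxicity counter screen in PPARg-bla HEK293H cells, same wells as reporter assay. Compounds plus 50 nM rosiglitazone (final) for 17 h at 37 C, then viability read by CellTiter-Glo luminescence.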
# [6] = qHTS assay for small molecule agonists of the antioxidant response element (ARE) signaling pathway (AID 743202; active = well fitted activation curve with a large enough effect in the signal ratio in the repeat runs, not every such curve was filed as active; the % refers to the signal ratio)
# Procedure, shortened: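 Agonist mode reporter screen: HepG2 cells with ARE-controlled beta-lactamase are incubated with test compounds for 16 h at 37 C, and beta-lactamase activity is measured as fluorescence of cleaved B/G FRET substrate.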
# [7] = qHTS assay for small molecule agonists of the antioxidant response element (ARE) signaling pathway - cell viability counter screen (AID 743203; calls by dose curve; note: nearly all actives have a fitted effect of over 55% in size)
# Procedure, shortened: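 ARE-bla HepG2 cells were plated, rested 5 h at 37C/5% CO2, then exposed to compounds in DMSO for 16 h. Viability was read as CellTiter-Glo luminescence after 30 min at room temperature, in the same wells as the ARE screen.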
# [8] = qHTS assay for small molecule activators of the heat shock response signaling pathway - cell viability counter screen (AID 743209); note: nearly all actives have a fitted effect of over 50% in size
# Procedure, shortened: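 HSE-bla HeLa cells plated overnight, then exposed to Tox21 compounds (23 nL in DMSO) for 5 h at 37 C. After the bla reporter read, CellTiter-Glo was added in the same wells and luminescence read after 30 min at room temperature.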
# [9] = qHTS assay for small molecule activators of the heat shock response signaling pathway (AID 743210; active = well fitted activation curve with a large enough effect in the signal ratio in the repeat runs, with a control signal flat, not every such curve was filed as active; the % refers to the signal ratio;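 note: HeLa cells with beta-lactamase reporter driven by heat shock elements; series mostly up to about 63 µM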)
# Procedure, shortened: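 Quantitative high-throughput format using an engineered HeLa line in which heat shock response elements drive beta-lactamase; after 5 h with compound, cells received a B/G FRET substrate and fluorescence was read.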
# [10] = qHTS assay to identify small molecule agonists of the peroxisome proliferator-activated receptor delta (PPARd) signaling pathway - cell viability counter screen (AID 743211); note: nearly all actives have a fitted effect of over 55% in size
# Procedure, shortened: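 Read-out: CellTiter-Glo luminescence, 30 min RT, measured in the same wells as the beta-lactamase reporter. Cells: GeneBLAzer PPAR delta UAS-bla HEK293H, 3000 cells/well, compound exposure 17 h at 37C.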
# [11] = biological target: Peroxisome proliferator-activated receptor delta (Homo sapiens) (UniProt Q03181); assay: qHTS assay to identify small molecule agonists of the peroxisome proliferator-activated receptor delta (PPARd) signaling pathway (AID 743212; calls by dose curve)
# Procedure, shortened: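 Quantitative high-throughput agonist screen in a HEK293H beta-lactamase reporter line under UAS control. Compounds in DMSO, at 37 C. Fluorescence read after 2 h with FRET substrate at room temperature.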
# [12] = qHTS assay to identify small molecule antagonists of the peroxisome proliferator-activated receptor delta (PPARd) signaling pathway - cell viability counter screen (AID 743213); note: nearly all actives have a fitted effect of over 50% in size
# Procedure, shortened: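 Same-well viability: cells pre-incubated 5 h, dosed with compound plus 300 nM L165041, kept 17 h at 37 C, FRET substrate 2 h RT, then CellTiter-Glo 30 min RT and luminescence.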
# [13] = biological target: Peroxisome proliferator-activated receptor delta (Homo sapiens) (UniProt Q03181); assay: qHTS assay to identify small molecule antagonists of the peroxisome proliferator-activated receptor delta (PPARd) signaling pathway (AID 743215; active = well fitted inhibition curve with a large enough effect in the signal ratio in the repeat runs, not every such curve was filed as active; the % refers to the signal ratio;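 note: cells stimulated with agonist L165041 at 300 nM final during compound exposure; series mostly up to about 62 µM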)
# Procedure, shortened: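 PPARd-bla HEK293H cells (UAS-bla reporter) preincubated 5 h, then given compound plus 300 nM final L165041 agonist for 17 h at 37 C. Beta-lactamase activity read by LiveBLAzer B/G FRET substrate fluorescence after 2 h at room temperature.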
# [14] = qHTS assay to identify small molecule agonists of the farnesoid-X-receptor (FXR) signaling pathway - cell viability counter screen (AID 743218); note: nearly all actives have a fitted effect of over 45% in size
# Procedure, shortened: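 FXR-UAS-bla HEK 293T cells exposed to compounds for 16 h at 37C. Cytotoxicity read in the same wells by CellTiter-Glo luminescence after 30 min at room temperature, following the beta-lactamase FRET read.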
# [15] = qHTS assay to identify small molecule antagonists of the farnesoid-X-receptor (FXR) signaling pathway - cell viability counter screen (AID 743221; active = well fitted cell-killing curve with a large enough effect in the repeat runs, not every such curve was filed as active; note: nearly all actives have a fitted effect of over 50% in size)
# Procedure, shortened: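 HEK 293T FXR-bla cells, 5 h pre-incubation; compound + CDCA 50 uM final, 16 h, 37 C; beta-lactamase FRET read first, then CellTiter-Glo luminescence, 30 min RT.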
# [16] = biological target: Vitamin D3 receptor (Homo sapiens) (UniProt P11473); assay: qHTS assay to identify small molecule agonists of the vitamin D receptor (VDR) signaling pathway (AID 743222; calls by dose curve)
# Procedure, shortened: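 VDR-bla cells plated 4 h at 37 C, then exposed to compounds for 16 h at 37 C. Beta-lactamase reporter activity measured by fluorescence after 2 h room-temperature loading with LiveBLAzer B/G FRET substrate.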
# [17] = biological target: Vitamin D3 receptor (Homo sapiens) (UniProt P11473); assay: qHTS assay to identify small molecule antagonists of the vitamin D receptor (VDR) signaling pathway (AID 743223; active = well fitted inhibition curve with a large enough effect in the signal ratio in the repeat runs, not every such curve was filed as active; the % refers to the signal ratio)
# Procedure, shortened: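 Beta-lactamase reporter read-out: FRET substrate fluorescence after 2 h at room temperature, following 16 h exposure of VDR-bla cells to test compound plus 3 nM (final) 1alpha,25-dihydroxyvitamin D3 agonist at 37C.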
# [18] = biological target: Bile acid receptor (Homo sapiens) (UniProt Q96RI1); assay: qHTS assay to identify small molecule agonists of the farnesoid-X-receptor (FXR) signaling pathway (AID 743220; active = well fitted activation curve with a large enough effect in the signal ratio in the repeat runs, not every such curve was filed as active; the % refers to the signal ratio)
# Procedure, shortened: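 Beta-lactamase reporter under UAS control in GeneBLAzer FXR HEK 293T cells (5000/well) measured with LiveBLAzer FRET substrate after 2 h at room temperature. Compound exposure lasted 16 h at 37C.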
# [19] = biological target: Peroxisome proliferator-activated receptor gamma (Homo sapiens) (UniProt P37231); assay: qHTS assay to identify small molecule antagonists of the peroxisome proliferator-activated receptor gamma (PPARg) signaling pathway (AID 743191; calls by dose curve; note: series mostly up to about 63 µM; nearly all actives have a fitted effect of over 30% in size)
# Procedure, shortened: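 GeneBLAzer PPARg UAS-bla HEK293H cells, 5 h post-plating, exposed to compounds 17 h at 37C. LiveBLAzer B/G FRET substrate added for 1 h at room temperature; beta-lactamase reporter read by fluorescence intensity.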
# [20] = biological target: Bile acid receptor (Homo sapiens) (UniProt Q96RI1); assay: qHTS assay to identify small molecule antagonists of the farnesoid-X-receptor (FXR) signaling pathway (AID 743217; active = well fitted inhibition curve with a large enough effect in the signal ratio in the repeat runs, not every such curve was filed as active; the % refers to the signal ratio)
# Procedure, shortened: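 FXR-UAS-bla HEK 293T cells (beta-lactamase reporter) given compound plus chenodeoxycholic acid (50 uM final), 16 h at 37C. LiveBLAzer B/G FRET substrate added for 2 h at room temperature; fluorescence read.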
# Chain of Peroxisome proliferator-activated receptor gamma (Homo sapiens) (P37231 whole entry, looked up): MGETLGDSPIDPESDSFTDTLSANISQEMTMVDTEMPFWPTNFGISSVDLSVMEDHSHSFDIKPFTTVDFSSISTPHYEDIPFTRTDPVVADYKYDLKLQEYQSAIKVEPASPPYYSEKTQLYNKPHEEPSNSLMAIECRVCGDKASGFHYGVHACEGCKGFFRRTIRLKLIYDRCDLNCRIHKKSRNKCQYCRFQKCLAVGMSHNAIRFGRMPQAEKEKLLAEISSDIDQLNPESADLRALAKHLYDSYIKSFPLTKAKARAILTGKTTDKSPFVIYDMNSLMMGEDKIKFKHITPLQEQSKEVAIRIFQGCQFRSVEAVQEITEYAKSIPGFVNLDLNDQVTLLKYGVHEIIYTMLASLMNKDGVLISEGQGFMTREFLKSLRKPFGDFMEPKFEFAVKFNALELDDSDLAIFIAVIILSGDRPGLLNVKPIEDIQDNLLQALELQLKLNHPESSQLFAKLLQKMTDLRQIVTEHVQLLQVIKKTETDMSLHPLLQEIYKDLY
# Chain of Peroxisome proliferator-activated receptor delta (Homo sapiens) (Q03181 whole entry, looked up): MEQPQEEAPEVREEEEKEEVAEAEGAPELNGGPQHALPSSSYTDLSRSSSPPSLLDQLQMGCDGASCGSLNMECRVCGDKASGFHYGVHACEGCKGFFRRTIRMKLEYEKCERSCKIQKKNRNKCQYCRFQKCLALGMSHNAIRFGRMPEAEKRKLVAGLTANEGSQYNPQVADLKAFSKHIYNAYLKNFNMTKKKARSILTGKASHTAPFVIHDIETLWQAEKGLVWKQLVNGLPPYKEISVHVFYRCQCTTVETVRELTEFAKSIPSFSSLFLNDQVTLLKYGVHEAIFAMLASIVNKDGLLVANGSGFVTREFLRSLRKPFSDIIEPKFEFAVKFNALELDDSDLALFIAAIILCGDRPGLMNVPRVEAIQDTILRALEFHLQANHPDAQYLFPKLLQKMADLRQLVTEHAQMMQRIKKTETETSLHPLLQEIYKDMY
# Chain of Bile acid receptor (Homo sapiens) (Q96RI1 whole entry, looked up): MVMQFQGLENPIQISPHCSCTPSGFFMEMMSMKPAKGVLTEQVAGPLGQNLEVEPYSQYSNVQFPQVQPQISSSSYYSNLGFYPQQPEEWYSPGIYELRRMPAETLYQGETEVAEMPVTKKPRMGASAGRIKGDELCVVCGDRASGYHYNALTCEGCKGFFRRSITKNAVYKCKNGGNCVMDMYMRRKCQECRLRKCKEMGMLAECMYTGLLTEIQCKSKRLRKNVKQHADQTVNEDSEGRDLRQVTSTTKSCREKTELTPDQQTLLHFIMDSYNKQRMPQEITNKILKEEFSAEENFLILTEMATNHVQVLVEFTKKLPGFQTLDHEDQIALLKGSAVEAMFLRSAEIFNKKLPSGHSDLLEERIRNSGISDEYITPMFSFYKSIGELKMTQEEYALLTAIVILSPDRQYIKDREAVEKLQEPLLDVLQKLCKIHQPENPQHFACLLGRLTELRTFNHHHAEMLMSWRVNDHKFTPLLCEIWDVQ
# Chain of Vitamin D3 receptor (Homo sapiens) (P11473 whole entry, looked up): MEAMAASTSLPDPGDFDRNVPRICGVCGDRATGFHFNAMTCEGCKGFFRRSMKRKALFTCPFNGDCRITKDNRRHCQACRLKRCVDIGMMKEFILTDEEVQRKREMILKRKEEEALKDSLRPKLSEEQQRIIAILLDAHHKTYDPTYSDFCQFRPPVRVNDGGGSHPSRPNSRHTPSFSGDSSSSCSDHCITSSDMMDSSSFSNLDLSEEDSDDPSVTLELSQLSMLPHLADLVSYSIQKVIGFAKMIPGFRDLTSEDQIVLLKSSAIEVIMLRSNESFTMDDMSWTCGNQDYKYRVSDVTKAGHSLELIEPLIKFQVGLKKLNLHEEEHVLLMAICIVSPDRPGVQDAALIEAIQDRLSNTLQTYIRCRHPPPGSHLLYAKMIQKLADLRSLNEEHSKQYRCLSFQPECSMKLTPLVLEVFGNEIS
# Chain of Aryl hydrocarbon receptor (Homo sapiens) (P35869 whole entry, looked up): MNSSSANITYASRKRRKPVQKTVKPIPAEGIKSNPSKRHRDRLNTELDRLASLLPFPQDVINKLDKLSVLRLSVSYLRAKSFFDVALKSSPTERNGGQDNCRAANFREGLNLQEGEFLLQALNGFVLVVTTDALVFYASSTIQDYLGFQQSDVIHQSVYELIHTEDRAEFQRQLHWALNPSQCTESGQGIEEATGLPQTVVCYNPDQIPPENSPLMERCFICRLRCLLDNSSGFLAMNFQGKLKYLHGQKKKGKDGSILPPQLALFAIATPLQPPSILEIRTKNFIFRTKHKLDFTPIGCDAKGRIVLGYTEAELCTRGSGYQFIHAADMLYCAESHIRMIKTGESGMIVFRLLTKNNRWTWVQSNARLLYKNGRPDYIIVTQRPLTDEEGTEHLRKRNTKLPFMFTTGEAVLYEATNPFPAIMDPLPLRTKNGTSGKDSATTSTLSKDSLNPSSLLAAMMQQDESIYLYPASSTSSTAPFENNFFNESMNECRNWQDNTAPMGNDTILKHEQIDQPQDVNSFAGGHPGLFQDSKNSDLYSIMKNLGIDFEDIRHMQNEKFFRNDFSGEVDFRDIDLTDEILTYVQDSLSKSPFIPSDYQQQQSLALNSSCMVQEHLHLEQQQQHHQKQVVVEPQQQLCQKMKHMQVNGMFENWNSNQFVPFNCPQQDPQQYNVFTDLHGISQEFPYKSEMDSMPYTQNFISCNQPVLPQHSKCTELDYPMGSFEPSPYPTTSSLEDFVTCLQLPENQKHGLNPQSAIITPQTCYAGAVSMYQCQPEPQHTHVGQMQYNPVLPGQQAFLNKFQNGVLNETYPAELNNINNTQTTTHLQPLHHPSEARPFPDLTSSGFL
Compound,Potency [1],Potency [2],Potency [3],outcome [4],outcome [5],Potency [6],outcome [7],outcome [8],outcome [9],outcome [10],outcome [11],outcome [12],outcome [13],Potency [14],outcome [15],outcome [16],outcome [17],outcome [18],Potency [19],outcome [20]
CC1(N)CCC(C(C)(C)N)CC1 (stereo unspecified),inactive,inactive,inactive,inactive,inactive,inactive,inactive,inactive,inactive,inactive,inactive,inactive,inactive,inactive,inactive,inactive,inactive,–,–,–
SCCSCCS,inactive,inactive,inactive,inactive,inactive,inactive,inactive,inactive,inactive,inactive,inactive,inactive,inactive,–,inactive,inactive,–,inactive,–,–
CCCCCCCCCCCCC,inactive,inactive,inactive,inactive,inactive,–,inactive,inactive,inactive,–,inactive,–,–,–,inactive,inactive,–,–,inactive,–
CCC(C)(C)C1CCC(=O)CC1,inactive,inactive,inactive,inactive,inactive,inactive,inactive,inactive,inactive,inactive,inactive,inactive,inactive,inactive,inactive,inactive,inactive,–,–,–
O=C(O)c1ccccc1C(=O)Nc1ccc(S(=O)(=O)Nc2nccs2)cc1,inactive,inactive,inactive,inactive,–,inactive,inactive,inactive,inactive,inactive,inactive,inactive,inactive,–,inactive,inactive,inactive,–,inactive,–
NC(Cc1c[nH]c2ccccc12)C(=O)O (stereo unspecified),inactive,21.2 µM (active),inactive,inactive,inactive,inactive,inactive,inactive,inactive,inactive,inactive,inactive,inactive,inactive,inactive,inactive,–,–,–,–
O=c1cc(O)c(Cl)c[nH]1,inactive,inactive,inactive,inactive,inactive,–,inactive,inactive,inactive,inactive,inactive,inactive,inactive,–,inactive,inactive,inactive,inactive,inactive,inactive
CN[C@@H]1[C@@H](O)[C@@H](O[C@@H]2[C@H](O)[C@H](O[C@H]3OC(CN)=CC[C@H]3N)[C@@H](N)C[C@H]2N)OCC1(C)O (stereo partly specified),inactive,inactive,inactive,inactive,inactive,inactive,inactive,inactive,inactive,inactive,inactive,inactive,inactive,inactive,inactive,–,inactive,–,–,–
O=P(O)(O)OCC(O)CO (stereo unspecified),inactive,inactive,inactive,inactive,inactive,inactive,inactive,inactive,–,inactive,inactive,inactive,inactive,inactive,inactive,–,–,inactive,inactive,inactive
CCC(=O)c1ccc(O)cc1,inactive,inactive,inactive,inactive,inactive,–,inactive,inactive,inactive,–,–,inactive,–,inactive,inactive,inactive,inactive,inactive,inactive,–
CC(C)COC(=O)CC(C(=O)OCC(C)C)S(=O)(=O)O (stereo unspecified),inactive,inactive,inactive,inactive,inactive,–,–,inactive,inactive,inactive,–,inactive,–,inactive,inactive,inactive,–,–,inactive,–
Cc1ccccc1C(=O)N1CC/C(=N\OS(=O)(=O)O)c2ccc(Cl)cc21,inactive,inactive,inactive,inactive,inactive,inactive,inactive,inactive,–,–,inactive,inactive,inactive,inactive,inactive,inactive,–,–,inactive,–
NS(=O)(=O)c1ccccc1OC(F)(F)F,inactive,inactive,inactive,inactive,inactive,–,inactive,inactive,inactive,–,inactive,–,–,–,inactive,inactive,inactive,–,inactive,inactive
C=CCOCC(O)CCl (stereo unspecified),inactive,inactive,inactive,inactive,inactive,–,inactive,inactive,inactive,inactive,–,inactive,inactive,–,inactive,inactive,–,–,inactive,–
COC(=O)CCC(=O)O,inactive,inactive,inactive,inactive,inactive,–,inactive,inactive,inactive,inactive,–,inactive,–,inactive,inactive,inactive,inactive,–,inactive,–
NS(=O)(=O)c1ccc(Cl)c(S(N)(=O)=O)c1,inactive,inactive,inactive,inactive,inactive,–,inactive,inactive,inactive,inactive,–,inactive,–,inactive,inactive,inactive,inactive,–,inactive,–
CCCOCCOCCOCCO,inactive,inactive,inactive,inactive,–,inactive,inactive,inactive,inactive,inactive,inactive,inactive,inactive,–,inactive,inactive,–,–,inactive,inactive
CC(=O)Nc1ncc([N+](=O)[O-])s1,inactive,inactive,inactive,inactive,inactive,–,inactive,inactive,inactive,inactive,inactive,–,–,inactive,inactive,inactive,–,inactive,inactive,–
CCCCCCCCCOCC1CO1 (stereo unspecified),inactive,inactive,inactive,inactive,inactive,–,inactive,inactive,–,inactive,inactive,inactive,inactive,–,inactive,inactive,–,–,inactive,–
